Test results: PubChem BioAssay AID1224921 (Broad Institute, 2016)
Screen size: about 1,400 compounds; about 350 (25%) were called active. Not shown: some 2% with an inconclusive outcome. No rule for the calls is given here. The list is a sample of the results. Results with a measured potency or affinity are listed apart.

assay: C. difficile growth inhibition, confirmation, 4-point retest (AID 1224921); details: Clostridioides difficile clinical isolate growth, OD600, 24 h, stronger effect = lower value; at 30 µM unless noted;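 also: plate controls were DMSO wells for no effect and levofloxacin 16 µg/mL wells for full effect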

Max activity, inactive:
C[C@@H]1CN([C@@H](C)CO)S(=O)(=O)c2ccc(C#CC3CC3)cc2O[C@H]1CN(C)Cc1ccncc1 53.6%
C[C@@H]1CN([C@@H](C)CO)S(=O)(=O)c2ccc(C3=CCCC3)cc2O[C@H]1CN(C)Cc1ccncc1 8.26%
CCCN1[C@@H]2c3ccc(/C=C/c4ccccc4)c(=O)n3C[C@H]1[C@H](CO)[C@H]2C(=O)NCC1CC1 3.29%
O=C(Nc1ccc2c(c1)[C@@H]1C[C@H](CC(=O)N3CCc4ccccc4C3)O[C@H](CO)[C@@H]1O2)NC1CCCC1 -11.8%
CC(C)[C@H](C)NC(=O)N(C)C[C@@H]1OCc2ccccc2-c2ccccc2C(=O)N([C@H](C)CO)C[C@H]1C -14.1% [at 8 µM]
CCC(=O)Nc1ccc2c(c1)C(=O)N(C)C[C@H](OC)[C@@H](C)CN(C(=O)CN1CCOCC1)[C@H](C)CO2 -15.4% [at 1.95 µM]
CCCNC(=O)Nc1ccc2c(c1)C(=O)N(C)C[C@@H](OC)[C@H](C)CN(CCC(F)(F)F)[C@@H](C)CO2 17.1%
CO[C@@H]1CN(C)C(=O)c2cc(NC(=O)c3cccc(F)c3)ccc2OC[C@H](C)N(C(C)=O)C[C@H]1C -16.4% [at 0.5 µM]
CCCN1C[C@H](C)[C@@H](OC)CN(C)C(=O)c2cc(NC(=O)Nc3ccccc3F)ccc2OC[C@H]1C -17.1% [at 8 µM]
Cc1noc(C)c1NC(=O)N[C@H]1CC[C@@H](CC(=O)Nc2ccc(-c3ccccc3)cc2)O[C@@H]1CO 28.3% [at 35 µM]
O=C(O)C[C@H]1C[C@@H]2c3cc(NC(=O)c4ccc5c(c4)OCO5)ccc3O[C@@H]2[C@H](CO)O1 -10.2% [at 0.5 µM]
CCNC(=O)C[C@H]1CC[C@@H](NC(=O)C2CC2)[C@H](CO)O1 -5.49% [at 1.95 µM]
CCNC(=O)C[C@H]1CC[C@H](NC(=O)C2CC2)[C@@H](CO)O1 -15.8% [at 8 µM]
CO[C@@H]1CN(C)C(=O)c2ccc(NC(=O)Nc3cccc(Cl)c3)cc2OC[C@@H](C)N(C(=O)Nc2c(C)noc2C)C[C@H]1C -7.11% [at 0.5 µM]
C[C@@H]1CN([C@@H](C)CO)S(=O)(=O)c2ccc(C3=CCCCC3)cc2O[C@@H]1CN(C)Cc1ccncc1 54.5%
CCS(=O)(=O)Nc1ccc2c(c1)C(=O)N(C)C[C@H](OC)[C@@H](C)CN(C(C)=O)[C@@H](C)CO2 -9.47% [at 1.95 µM]
CO[C@@H]1CN(C)C(=O)c2cc(NC(C)=O)ccc2OC[C@H](C)N(Cc2nccs2)C[C@H]1C 10.1%
CO[C@H]1CN(C)C(=O)c2cc(NC(C)=O)ccc2OC[C@H](C)N(CC2CCCCC2)C[C@H]1C 16.4%
C[C@@H]1CN([C@H](C)CO)S(=O)(=O)c2ccc(C#CC3(O)CCCC3)cc2O[C@@H]1CN(C)C(=O)Nc1ccc(F)cc1 21.5%
O=C(C[C@@H]1C=C[C@@H](NC(=O)Cc2cccnc2)[C@H](CO)O1)Nc1ccccc1 -12.6%
COc1ccccc1S(=O)(=O)N[C@@H]1C=C[C@H](CC(=O)N2CCCCC2)O[C@H]1CO -12.3% [at 8 µM]
O=C(C[C@@H]1C[C@H]2c3cc(NC(=O)Nc4ccccc4)ccc3O[C@H]2[C@@H](CO)O1)NC1CCCC1 -18%
Cc1ccc(-c2ccc3c(c2)O[C@H](CN(C)Cc2cccnc2)[C@H](C)CN([C@@H](C)CO)S3(=O)=O)cc1 32.9%
CC(=O)N(C)C[C@@H]1Oc2ncc(C#Cc3ccc(F)cc3)cc2C(=O)N([C@H](C)CO)C[C@H]1C 21.7%
CO[C@H]1CN(C)C(=O)c2ccc(NC(=O)Nc3cccc(Cl)c3)cc2OC[C@H](C)NC[C@@H]1C -12.1% [at 8 µM]
CO[C@H]1CN(C)C(=O)c2ccc(NC(=O)Nc3cccc(Cl)c3)cc2OC[C@@H](C)NC[C@@H]1C 37.7%
C[C@@H]1CN([C@H](C)CO)C(=O)c2cc(NC(=O)CCCN(C)C)ccc2O[C@@H](C)CCCCO[C@@H]1CN(C)Cc1ccc(C(F)(F)F)cc1 6.03% [at 35 µM]
C[C@@H]1CN([C@H](C)CO)C(=O)c2cc(NC(=O)Nc3cccc4ccccc34)ccc2O[C@@H](C)CCCCO[C@H]1CN(C)C(=O)c1ccccc1 24.4%
CO[C@@H]1CN(C)C(=O)c2ccc(NC(C)=O)cc2OC[C@@H](C)N(C(=O)CN(C)C)C[C@H]1C -8.17%
CCCC(=O)Nc1ccc2c(c1)C(=O)N(C)C[C@@H](OC)[C@@H](C)CN(Cc1ccc(F)cc1)[C@H](C)CO2 20.9%
COc1ccc(-c2cnc3c(c2)C(=O)N([C@H](C)CO)C[C@H](C)[C@@H](CN(C)Cc2ccc(C(=O)O)cc2)O3)cc1 -17.6% [at 2.1 µM]
CO[C@H]1CN(C)C(=O)c2cc(NC(=O)c3nc4ccccc4s3)ccc2OC[C@H](C)N(Cc2ccncc2)C[C@@H]1C 20%
CCC(=O)N1C[C@@H](C)[C@@H](OC)CN(C)C(=O)c2ccc(NC(=O)Nc3ccccc3)cc2OC[C@H]1C -13.3% [at 1.95 µM]
COCC(=O)N(C)C[C@H]1Oc2cc(C#Cc3ccccc3)ccc2S(=O)(=O)N([C@H](C)CO)C[C@H]1C 35.4%
CCS(=O)(=O)Nc1ccc2c(c1)C(=O)N(C)C[C@@H](OC)[C@@H](C)CN(CC1CCCC1)[C@@H](C)CO2 -10.9% [at 0.5 µM]
Cc1ccc(-c2ccc3c(c2)O[C@@H](CN(C)Cc2cccnc2)[C@@H](C)CN([C@H](C)CO)S3(=O)=O)cc1 26.8%
CN1CCN(C(=O)C[C@@H]2C[C@@H]3c4cc(NC(=O)Cc5ccncc5)ccc4O[C@@H]3[C@H](CO)O2)CC1 13.2%
O=C(N[C@@H]1C=C[C@@H](CC(=O)N2CCOCC2)O[C@@H]1CO)c1cccc(F)c1 -15.3% [at 1.95 µM]
C[C@H](CO)N1C[C@H](C)[C@H](CN(C)C(=O)Nc2ccc(F)cc2)Oc2ncc(-c3cc4ccccc4o3)cc2C1=O 26.1%
COc1ccccc1S(=O)(=O)N[C@H]1C=C[C@@H](CC(=O)N2CCCCC2)O[C@H]1CO -12.3%
COc1ccc(CNC(=O)C[C@H]2C[C@@H]3c4cc(NC(=O)NC5CCCC5)ccc4O[C@@H]3[C@@H](CO)O2)cc1 -9.75%
CO[C@@H]1CN(C)C(=O)c2ccc(NC(=O)C3CCCC3)cc2OC[C@@H](C)NC[C@@H]1C -1.17% [at 1.95 µM]
CO[C@H]1CN(C)C(=O)c2ccc(NC(=O)C3CCCCC3)cc2OC[C@H](C)N(Cc2nccs2)C[C@H]1C 21.8% [at 8 µM]
C[C@@H]1CN([C@H](C)CO)C(=O)c2ccccc2-c2ccccc2CO[C@H]1CN(C)S(=O)(=O)c1ccsc1 29%
C[C@@H]1CN([C@H](C)CO)C(=O)Cc2cc(NS(C)(=O)=O)ccc2O[C@H]1CN(C)Cc1ccccc1 15.9%
COc1ccc(-c2ccc([C@H]3[C@H](C#N)N(C(=O)NC4CCCC4)[C@H]3CO)cc2)cc1 36.8% [at 9 µM]
CO[C@H]1CN(C)C(=O)c2cc(NC(=O)c3cccc(F)c3)ccc2OC[C@H](C)N(C(C)=O)C[C@H]1C -6.58%
Cc1nn(C)cc1NC(=O)C[C@@H]1CC[C@@H]2[C@@H](COc3ccc(NC(=O)Nc4cccc(Cl)c4)cc3C(=O)N2C)O1 10.1%
Cc1ccccc1-c1ccc2c(c1)O[C@H](CN(C)Cc1ccncc1)[C@@H](C)CN([C@H](C)CO)S2(=O)=O 13.6%
CCC(=O)Nc1ccc2c(c1)OC[C@H](C)N(CC1CCCCC1)C[C@H](C)[C@@H](OC)CN(C)C2=O 33.6%
COCC(=O)Nc1ccc2c(c1)OC[C@@H](C)N(Cc1ccccc1F)C[C@@H](C)[C@@H](OC)CN(C)C2=O -4.19%
C[C@@H]1CN([C@H](C)CO)C(=O)c2ccccc2-c2ccccc2CO[C@@H]1CN(C)C(=O)CCN(C)C -7.59% [at 2.1 µM]
COc1ccc(S(=O)(=O)Nc2ccc3c(c2)CC(=O)N([C@@H](C)CO)C[C@H](C)[C@@H](CN(C)CC2CCCCC2)O3)cc1 52.7%
C[C@@H]1CN([C@H](C)CO)C(=O)Cc2cc(NS(=O)(=O)c3ccccc3)ccc2O[C@@H]1CN(C)Cc1ccc(Cl)c(Cl)c1 30.5% [at 35 µM]
C[C@@H]1CCCCO[C@H](CN(C)Cc2ccc(C(F)(F)F)cc2)[C@@H](C)CN([C@@H](C)CO)C(=O)c2cc(NS(=O)(=O)c3ccc(Cl)cc3)ccc2O1 24% [at 8 µM]
Cc1ccc(S(=O)(=O)Nc2ccc3c(c2)C(=O)N([C@@H](C)CO)C[C@@H](C)[C@H](CN(C)C)OCCCC[C@H](C)O3)cc1 -4% [at 8 µM]
Cc1ccc(S(=O)(=O)Nc2ccc3c(c2)C(=O)N([C@@H](C)CO)C[C@H](C)[C@@H](CN(C)Cc2ccc(C(F)(F)F)cc2)OCCCC[C@@H](C)O3)cc1 32.7% [at 8 µM]
C[C@H]1CN([C@@H](C)CO)C(=O)Cc2cc(NS(=O)(=O)c3ccccc3)ccc2O[C@@H]1CN(C)Cc1ccc(Cl)c(Cl)c1 49.4%
C[C@H](CO)N1C[C@H](C)[C@H](CN(C)CC2CCCCC2)OCCCC[C@H](C)Oc2ccc(NS(=O)(=O)c3ccc(Cl)cc3)cc2C1=O 23% [at 8 µM]
C[C@@H]1CN([C@@H](C)CO)C(=O)Cc2cc(NS(C)(=O)=O)ccc2O[C@H]1CN(C)CC1CCCCC1 14.3%
